Source: PubChem BioAssay AID720517 (National Center for Advancing Translational Sciences (NCATS), 2013)
Records with an inconclusive call do not appear. Values without a mark were called inactive. The call rests on the fitted dose curve; in most records, active means well fitted activation curve with a large enough effect; inconclusive means small, poorly fitted or top-dose-only effect; inactive means flat fitted curve, though single readings scatter.

Test: qHTS for Inhibitors of Cell Surface uPA Generation: FP59 Counterscreen for Cherry-picked Compounds; further: 0% is about no effect
Conditions: FP59 anthrax toxin cytotoxicity counterscreen, cells; series mostly up to 115 µM; activity (protection from FP59): at the top concentration

| Compound | activity (protection from FP59) [%] |
| --- | --- |
| O=C(NCCOc1ccc(F)cc1)C1CCN(S(=O)(=O)c2ccccc2)CC1 | -1.44 |
| CCC(COC)NC(=O)CCc1nnc(Cc2c[nH]c3ccccc23)o1 (centres undefined) | -1.37 |
| O=C(NCCCN1CCCC1=O)c1cccc(Oc2ccccc2)c1 | -0.779 |
| OCC[C@@H]1C[C@H](O)[C@@H](O)[C@]2(OCCc3ccccc32)O1 | -1.32 |
| CCOC(=O)N1CCN(c2c(NCCCN3CCCCCC3)c(=O)c2=O)CC1 | -1.45 |
| COc1ccc(C(=O)NCCOC(C)C)cc1OC1CCN(C(C)=O)CC1 | -1.24 |
| COC(=O)c1ccc(CN2CCCC(CNC(=O)Cc3ccc(OC)cc3)C2)cc1 (centres undefined) | -1.35 |
| COc1cccc(CN(C)C(=O)c2cc(S(=O)(=O)N3CCCC3)ccc2C)c1OC | -1.14 |
| O=C(CN(c1ccccc1F)S(=O)(=O)c1ccccc1)Nc1ccc2c(c1)OCCO2 | -0.778 |
| COc1cccc(CC(=O)n2nc(N)c3cc4ccc(OC)cc4nc32)c1 | -1.51 |
| Cc1cc(/C=N/NC(=O)c2ccccc2F)c(C)n1-c1ccccc1 | -0.245 |
| COCCn1c(SCC(=O)Nc2ccc(F)cc2)nc2ccccc2c1=O | -1.36 |
| Cc1cc(NC(=O)COc2cccc([N+](=O)[O-])c2)no1 | -1.44 |
| Cc1ccc2sc(NNC(=O)c3ccc4c(c3)OCCO4)nc2c1C | 6.76 |
| Cc1ccc(-n2cccc2C(=O)NS(=O)(=O)c2ccc(C)cc2)cc1 | -1.27 |
| O=C(NC[C@H]1CCCO1)c1cccc2c1C(=O)c1ccc(-c3ccc(F)cc3OCc3ccccc3)cc1S2(=O)=O | -1.32 |
| O=C(O)c1ccccc1/C=N/NC(=S)NC1CCCCC1 | -1.18 |
| O=C(O)CNS(=O)(=O)c1ccc2c(c1)Cc1cc(S(=O)(=O)NCC(=O)O)ccc1-2 | -1.23 |
| CSCC[C@H](NC(=O)[C@H](Cc1ccccc1)n1c(=O)[nH]c2ccccc2c1=O)C(=O)N1CCC[C@H]1C(=O)O | -1.3 |
| CCN(CC)C(=O)Cn1cc(/C=C(\C#N)C(=O)NC2CC2)c2ccccc21 | -1.32 |

| Compound | activity (protection from FP59) [%] |
| --- | --- |
| C=CCn1c(SCc2ccc(C(=O)NCCO)cc2)nc2ccccc2c1=O | -1.12 |
| COC(=O)c1cc(CNC(=O)c2ccc(N3CCCC3)c([N+](=O)[O-])c2)ccc1OC | -1.29 |
| Cc1ccc(NC2CCCN(C(=O)Cc3nonc3C)C2)cc1C (centres undefined) | -1.47 |
| Cc1nc2nc(C)c(NS(=O)(=O)c3ccc(Cl)cc3)c(=O)n2[nH]1 | -1.36 |
| COc1ccccc1NNC(=O)C(O)(c1ccccc1OC)c1ccccc1OC | -1.17 |
| COc1ccc2[nH]cc(S(=O)(=O)c3ccc(C(C)C)cc3)c(=O)c2c1 | -1.35 |
| CC(=O)Nc1nc2ccccc2[nH]1 | -1.4 |
| CCOc1ccc(C(=O)NCCO)cc1 | -1.17 |
| CC(C)Cn1cnc2c1c(=O)[nH]c(=O)n2Cc1ccccc1 | -1.24 |
| COc1ccc(N2CCN(S(=O)(=O)c3ccc4c(c3)NC(=O)CS4)CC2)cc1 | -1.35 |
| CCCn1c(N)c(C(=O)CSc2nnc(C3CC3)n2Cc2ccccc2)c(=O)[nH]c1=O | -1.31 |
| Cc1ccsc1/C=C(\C#N)C(=O)NC1CCS(=O)(=O)C1 (centres undefined) | -1.29 |
| COc1ccc(NC(=O)CC(C)CC(=O)NCc2ccccc2)c(OC)c1 (centres undefined) | -1.24 |
| Cc1ccc(OCc2cc(C(=O)N(C)Cc3cc(C4CC4)n[nH]3)no2)cc1C | -0.124 |
| CCc1c(C)sc(NC(=S)N2CC(C)OC(C)C2)c1C(=O)OC (centres undefined) | 1.16 |
| COc1ccc(C2NC(=O)CCC2[N+](=O)[O-])c(OC)c1OC (centres undefined) | -1.16 |
| CC(C)c1ccc(SCc2noc(C(=O)NCC3CCCO3)c2C(=O)O)cc1 (centres undefined) | -1.37 |
| CCc1nc(SCC(N)=O)c2c(=O)n(C)c(=O)n(C)c2n1 | -1.48 |
| COCCNC(=O)C(c1c[nH]c2ccccc12)N(C(=O)c1snc(C(N)=O)c1N)c1cccc(OC)c1 (centres undefined) | 2.71 |
